Assay results reported in PubChem BioAssay (Tox21).
Results filed as inconclusive are left out. Activity calls are given as the source filed them. Calls come from the whole dose curve; as a rule, active = well fitted activation curve with a large enough effect in the signal ratio in the repeat runs (not every such curve was filed as active); inconclusive = weak or mixed curves, or effect the other way; inactive = no such curve, though single readings can be large or run the other way; the % refers to the signal ratio.

Target: Glucocorticoid receptor (Homo sapiens) (UniProt P04150)
Experiment: qHTS assay to identify small molecule agonists of the glucocorticoid receptor (GR) signaling pathway (AID 720691)
Conditions: GR-bla HeLa, beta-lactamase reporter ratio, 18 h; series mostly up to 62.4 µM
Description: U.S. Tox21 Program National Center for Advancing Translational Sciences [NCATS] NIH Chemical Genomics Center [NCGC] U.S. Environmental Protection Agency [EPA] National Institutes of Environmental Health Sciences [NIEHS] National Toxicology Program [NTP] U.S. Food and Drug Administration [FDA] Tox21 Assay Overview: The Glucocorticoid receptor (GR) is one of the members of the nuclear receptor family of ligand-dependent transcription factors. GR plays a critical role in carbohydrate, protein and lipid metabolisms and programmed cell death. CellSensor GR-bla HeLa cell line (Invitrogen) contains a beta-lactamase reporter gene under the control of the glucocorticoid response element stably integrated into HeLa cells, a cervical cancer cell line that expresses glucocorticoid receptor. The activation of the reporter gene under culture conditions can be detected by fluorescence intensity. This cell line has been used to screen the Tox21 10K compound library and to identify the compounds that activate the GR signaling.
Tox21 Assay Protocol Summary: The GR-bla HeLa cells were dispensed at 1500 cells/6 ul/well in 1536-well black wall/clear bottom plates using a Multidrop Combi (ThermoFisher Scientific, Waltham, MA) dispenser. After the assay plates were incubated at a 37 C/5% CO2 incubator for 4 hours, 23 nL of compounds dissolved in DMSO, positive controls or DMSO only was transferred to the assay plate by a pintool station (Kalypsys, San Diego, CA). The plates were incubated at 37 C for 18 hours. After 1 uL of LiveBLAzerTM B/G FRET substrate was added using a Flying Reagent Dispenser (Aurora Discovery, San Diego, CA), the plates were incubated at room temperature for 2 hours, and fluorescence intensity was measured by an Envision plate reader (PerkinElmer, Shelton, CT).

Glucocorticoid receptor (Homo sapiens), sequence (P04150 whole entry, looked up): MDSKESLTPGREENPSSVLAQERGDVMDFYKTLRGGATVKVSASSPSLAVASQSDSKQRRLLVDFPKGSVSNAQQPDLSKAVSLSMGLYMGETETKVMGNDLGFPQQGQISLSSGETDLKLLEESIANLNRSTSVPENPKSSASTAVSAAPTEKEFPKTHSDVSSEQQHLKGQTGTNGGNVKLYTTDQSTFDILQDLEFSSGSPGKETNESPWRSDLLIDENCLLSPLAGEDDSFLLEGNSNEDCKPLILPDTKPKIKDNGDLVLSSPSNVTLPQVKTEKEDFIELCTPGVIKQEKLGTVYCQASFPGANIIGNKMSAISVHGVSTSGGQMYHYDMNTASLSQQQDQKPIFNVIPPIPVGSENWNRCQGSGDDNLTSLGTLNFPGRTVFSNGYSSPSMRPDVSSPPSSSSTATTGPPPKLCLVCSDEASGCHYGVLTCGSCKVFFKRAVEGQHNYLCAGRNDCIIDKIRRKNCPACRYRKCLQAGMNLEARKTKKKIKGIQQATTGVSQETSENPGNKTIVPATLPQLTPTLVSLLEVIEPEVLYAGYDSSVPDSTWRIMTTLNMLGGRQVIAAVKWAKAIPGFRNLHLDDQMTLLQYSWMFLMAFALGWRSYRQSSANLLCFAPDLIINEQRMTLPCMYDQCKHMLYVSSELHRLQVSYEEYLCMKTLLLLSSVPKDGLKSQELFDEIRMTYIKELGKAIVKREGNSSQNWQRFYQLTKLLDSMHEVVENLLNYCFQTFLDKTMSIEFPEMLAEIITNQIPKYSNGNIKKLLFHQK

| SMILES | outcome |
| --- | --- |
| CCNCC | inactive |
| Brc1ccc(Br)cc1 | inactive |
| ClCC(Cl)CCl | inactive |
| NC(=O)CN1CCCC1=O | inactive |
| CN(C)c1ccccc1 | inactive |
| CC(C)(C#N)N=NC(C)(C)C#N | inactive |
| OCCOCCO | inactive |
| CCOP(=S)(OCC)OP(=S)(OCC)OCC | inactive |
| O=NN1CCOCC1 | inactive |
| C=CC(Cl)CCl (stereo not given) | inactive |
| CC(C)=CC1C(C(=O)OCc2cccc(Oc3ccccc3)c2)C1(C)C (stereo not given) | inactive |
| O=P(OCCCl)(OCCCl)OCCCl | inactive |
| CC1CC(=O)O1 (stereo not given) | inactive |
| O=C(O)c1nn(Cc2ccc(Cl)cc2Cl)c2ccccc12 | inactive |
| N#CCCCCC#N | inactive |
| Clc1cccc(Cl)c1 | inactive |
| N#Cc1cccnc1 | inactive |
| C[C@]12CCC(=O)C=C1CC[C@@H]1[C@@H]2CC[C@@]2(C)[C@H]1CC[C@]2(C)O | inactive |
| Cc1ccc(N=CN(C)C=Nc2ccc(C)cc2C)c(C)c1 | inactive |
| CC(C)=CC1C(C(=O)OCN2C(=O)C3=C(CCCC3)C2=O)C1(C)C (stereo not given) | inactive |

| SMILES | outcome |
| --- | --- |
| CCNc1nc(Cl)nc(NC(C)(C)C#N)n1 | inactive |
| CC(C)Nc1ccc(Nc2ccccc2)cc1 | inactive |
| Cn1c(-c2ccccc2)cc(-c2ccccc2)[n+]1C | inactive |
| CCCCOCCOC(C)=O | inactive |
| Nc1ncn[nH]1 | inactive |
| Cc1cccc(N=Nc2ccc(N(C)C)cc2)c1 | inactive |
| CCOC(=O)c1ccccc1N | inactive |
| OC(c1ccc(Cl)cc1)(c1cncnc1)c1ccccc1Cl (stereo not given) | inactive |
| CC(O)CN(CC(C)O)CC(C)O (stereo not given) | inactive |
| Oc1ccc(Cl)cc1Cl | inactive |
| c1ccc(C2CO2)cc1 (stereo not given) | inactive |
| ClC(Cl)(Cl)c1ccccc1 | inactive |
| N#CC(c1ccccc1)c1ccccc1 | inactive |
| CNC(=S)S | inactive |
| CC1=C(C(=O)Nc2ccccc2)SCCO1 | inactive |
| O=C1CCCO1 | inactive |
| CC(C)CON=O | inactive |
| CCC/C=N/O | inactive |
| COC(=O)Nc1nc2ccccc2[nH]1 | inactive |
| CNC(=O)Oc1cccc2c1OC(C)(C)C2 | inactive |
